Results: the supplement of paper PMC6555819

Experiments:
Experiment in all cases: PBM binding z-score (relative to random genomic background probes); higher = stronger binding; sequences stand for … in GC…GCGATTGACAGCGTAGAATGAAGG
[1] = system: FXR:RXRa (NR concentration 270 nM, RXRa partner concentration 90 nM)
In short: (§1)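 Binding z-scores were set against random background probes. The data came from custom Agilent 4×180K protein-binding microarrays carrying double-stranded probes with 34-nt variable regions, incubated 1 h with ligand-free nuclear receptor dimers. Partner-specific antibodies detected binding, and scanned fluorescence was regression-normalized.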

[2] = system: LXRa:RXRa (NR concentration 270 nM, RXRa partner concentration 90 nM)
In short: as §1

[3] = system: LXRa homodimer (NR concentration 270 nM)
In short: as §1

[4] = system: LXRb:RXRa (NR concentration 270 nM, RXRa partner concentration 90 nM)
In short: as §1

[5] = system: LXRb homodimer (NR concentration 270 nM)
In short: as §1

[6] = system: PPARa:RXRa (NR concentration 270 nM, RXRa partner concentration 90 nM)
In short: as §1

[7] = system: PPARg:RXRa (NR concentration 180 nM, RXRa partner concentration 90 nM)
In short: as §1

[8] = system: PPARg:RXRa 270nM:90nM, anti-RXR (NR concentration 270 nM, RXRa partner concentration 90 nM)
In short: as §1

[9] = system: PPARg:RXRa 30nM:10nM, anti-RXR (NR concentration 30 nM, RXRa partner concentration 10 nM)
In short: as §1

[10] = system: PPARg:RXRa 90nM:30nM, anti-RXR (NR concentration 90 nM, RXRa partner concentration 30 nM)
In short: as §1

[11] = system: PPARg:RXRa DBDmut IVT, anti-RXR (DBD mutation: RXRa K156A/R161A, NR concentration 270 nM, RXRa partner concentration 90 nM)
In short: as §1

[12] = system: PPARg:RXRa IVT, anti-PPARg (NR concentration 270 nM, RXRa partner concentration 90 nM)
In short: as §1

[13] = system: PPARg DBDmut:RXRa IVT, anti-PPARg (DBD mutation: PPARg1 K132A/R137A, NR concentration 270 nM, RXRa partner concentration 90 nM)
In short: as §1

[14] = system: PPARg DBDmut IVT, anti-PPARg (DBD mutation: PPARg1 K132A/R137A, NR concentration 270 nM)
In short: as §1

[15] = system: PPARg homodimer (NR concentration 180 nM)
In short: as §1

[16] = system: PXR:RXRa (NR concentration 270 nM, RXRa partner concentration 90 nM)
In short: as §1

[17] = system: PXR homodimer (NR concentration 270 nM)
In short: as §1

[18] = system: RARa:RXR (NR concentration 270 nM, RXRa partner concentration 90 nM)
In short: as §1

[19] = system: RARa homodimer (NR concentration 270 nM)
In short: as §1

[20] = system: RARb:RXRa (NR concentration 270 nM, RXRa partner concentration 90 nM)
In short: as §1

CCGAGTAGGTTATGGGGCATTCCGGCAACGGTGA was tested, and the PBM binding z-score [1] was 0.0637, the PBM binding z-score [2] was 0.227 and the PBM binding z-score [3] was -0.224. The PBM binding z-score [4] was 0.574, the PBM binding z-score [5] was -0.279 and the PBM binding z-score [6] was 1.97. It also gave a PBM binding z-score [7] of 3.05, a PBM binding z-score [8] of 4.51 and a PBM binding z-score [9] of 1.83. It also gave a PBM binding z-score [10] of 3.99, a PBM binding z-score [11] of 3.2 and a PBM binding z-score [12] of 3.14. For the same sequence, the PBM binding z-score [13] was 0.204, the PBM binding z-score [14] was -0.0547 and the PBM binding z-score [15] was 0.995. For the same sequence, the PBM binding z-score [16] was -0.218, the PBM binding z-score [17] was -0.17 and the PBM binding z-score [18] was 0.0767. The PBM binding z-score [19] was 0.0897 and the PBM binding z-score [20] was 0.966.
CAAACTAGGTCACAGAGGCCAAAGTCCGTGCGTA was tested, and the PBM binding z-score [1] was 4.93, the PBM binding z-score [2] was 3.79 and the PBM binding z-score [3] was 1.02. The PBM binding z-score [4] was 2.66, the PBM binding z-score [5] was 0.0915 and the PBM binding z-score [6] was 5.36. It also gave a PBM binding z-score [7] of 8.81, a PBM binding z-score [8] of 7.33 and a PBM binding z-score [9] of 5.35. For the same sequence, the PBM binding z-score [10] was 7.09, the PBM binding z-score [11] was 8.22 and the PBM binding z-score [12] was 8.69. The PBM binding z-score [13] was 7.35, the PBM binding z-score [14] was 2.65 and the PBM binding z-score [15] was 3.4. The PBM binding z-score [16] was 3.51, the PBM binding z-score [17] was 2.61 and the PBM binding z-score [18] was 3.27. It also gave a PBM binding z-score [19] of 0.794 and a PBM binding z-score [20] of 4.23.
With AGAACGAGGGCAATGAGTGGATAGCACGGGTGGC the PBM binding z-score [1] was 0.0707, the PBM binding z-score [2] was 0.00914 and the PBM binding z-score [3] was -0.454. The PBM binding z-score [4] was -0.474, the PBM binding z-score [5] was -0.905 and the PBM binding z-score [6] was 1.12. It also gave a PBM binding z-score [7] of 1.49, a PBM binding z-score [8] of 0.671 and a PBM binding z-score [9] of 0.264. It also gave a PBM binding z-score [10] of 0.612, a PBM binding z-score [11] of 3.17 and a PBM binding z-score [12] of 2.32. For the same sequence, the PBM binding z-score [13] was 0.26, the PBM binding z-score [14] was -0.542 and the PBM binding z-score [15] was -0.143. The PBM binding z-score [16] was -0.0216, the PBM binding z-score [17] was -0.0699 and the PBM binding z-score [18] was -0.0529. For the same sequence, the PBM binding z-score [19] was 0.296 and the PBM binding z-score [20] was 1.72.
With TTACCAAGGTGAAAGGTCGTCGATGCACGCCTTG the PBM binding z-score [1] was 3.2, the PBM binding z-score [2] was 3.29 and the PBM binding z-score [3] was 0.0373. It also gave a PBM binding z-score [4] of 2.77, a PBM binding z-score [5] of -0.541 and a PBM binding z-score [6] of 5.6. It also gave a PBM binding z-score [7] of 9.29, a PBM binding z-score [8] of 8.47 and a PBM binding z-score [9] of 7.23. It also gave a PBM binding z-score [10] of 9, a PBM binding z-score [11] of 2.84 and a PBM binding z-score [12] of 5.42. For the same sequence, the PBM binding z-score [13] was 0.568, the PBM binding z-score [14] was 0.68 and the PBM binding z-score [15] was 1.99. The PBM binding z-score [16] was 4.17, the PBM binding z-score [17] was -0.076 and the PBM binding z-score [18] was 6.52. The PBM binding z-score [19] was -0.215 and the PBM binding z-score [20] was 3.27.
GATACTGGGTCAGCTAGAGGCCAGAGTATGGAAA was tested, and the PBM binding z-score [1] was 0.906, the PBM binding z-score [2] was 0.796 and the PBM binding z-score [3] was -0.487. The PBM binding z-score [4] was 0.388, the PBM binding z-score [5] was -0.812 and the PBM binding z-score [6] was 2.91. For the same sequence, the PBM binding z-score [7] was 3.87, the PBM binding z-score [8] was 3.8 and the PBM binding z-score [9] was 0.981. The PBM binding z-score [10] was 2.65, the PBM binding z-score [11] was 5.49 and the PBM binding z-score [12] was 5.95. It also gave a PBM binding z-score [13] of 0.246, a PBM binding z-score [14] of -0.167 and a PBM binding z-score [15] of 1.24. The PBM binding z-score [16] was 1.15, the PBM binding z-score [17] was -0.114 and the PBM binding z-score [18] was 2.03. The PBM binding z-score [19] was -0.28 and the PBM binding z-score [20] was 3.26.
In the case of CGTCTAAGGTCAGAGAGGTCAGTGAATGCCGAGT, the PBM binding z-score [1] is reported as 6.73, the PBM binding z-score [2] is reported as 5.75 and the PBM binding z-score [3] is reported as 3.47. It also gave a PBM binding z-score [4] of 5.03, a PBM binding z-score [5] of 0.521 and a PBM binding z-score [6] of 5.48. For the same sequence, the PBM binding z-score [7] was 4.02, the PBM binding z-score [8] was 5.03 and the PBM binding z-score [9] was 1.38. It also gave a PBM binding z-score [10] of 3.5, a PBM binding z-score [11] of 3.8 and a PBM binding z-score [12] of 3.69. It also gave a PBM binding z-score [13] of 0.924, a PBM binding z-score [14] of -0.453 and a PBM binding z-score [15] of 4.52. For the same sequence, the PBM binding z-score [16] was 6.51, the PBM binding z-score [17] was 12 and the PBM binding z-score [18] was 5.99. The PBM binding z-score [19] was 1.28 and the PBM binding z-score [20] was 5.56.
Sequence ATCTCTATGTAACAAGTTCAGTGAAAGAGAGGAC has a PBM binding z-score [1] of -0.00461, a PBM binding z-score [2] of 0.0801 and a PBM binding z-score [3] of 0.289. It also gave a PBM binding z-score [4] of 0.189, a PBM binding z-score [5] of 0.769 and a PBM binding z-score [6] of 0.267. For the same sequence, the PBM binding z-score [7] was 0.597, the PBM binding z-score [8] was 0.532 and the PBM binding z-score [9] was 0.31. It also gave a PBM binding z-score [10] of 0.575, a PBM binding z-score [11] of -0.367 and a PBM binding z-score [12] of 0.29. It also gave a PBM binding z-score [13] of 1.13, a PBM binding z-score [14] of 0.92 and a PBM binding z-score [15] of 0.596. It also gave a PBM binding z-score [16] of 1.35, a PBM binding z-score [17] of 1.37 and a PBM binding z-score [18] of 0.511. The PBM binding z-score [19] was 0.404 and the PBM binding z-score [20] was 1.08.
